Our source for the AC50 and outcome values is PubChem BioAssay (EPA / NIEHS).

As a reminder, the AC50 is the concentration giving half of the maximal activity seen.

Read-out in experiment [1]: xenobiotic metabolism (CYP1A2), CYP1A2 (gene 1544)
Briefly: CLD_CYP1A2_6hr: CellzDirect (CLD) Gene Expression Assay for xenobiotic metabolism (CYP1A2) at 6 hours (AID 2283663).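 For AC50: potency is for induction meaning a rise in mRNA above DMSO.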 In outline: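 Primary human hepatocytes from two donor preparations, dosed daily with multiple concentrations in 0.2% DMSO and harvested at 6 h. CYP1A2 mRNA induction measured by chemiluminescent qNPA, gain of signal fitted against DMSO; cytotoxicity flagged morphologically.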

Experiment [2] in a line: CCTE_Simmons_CellTiterGLO_HEK293T: Viability Assessment in CCTE's Assays for Thyroperoxidase (TPO) Inhibition, Simmons Lab (AID 2283665).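 For AC50: cells exposed to compound for 24 h before readout; actives reduce ATP signal below DMSO vehicle meaning cytotoxicity.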 In outline:
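HEK293T cells in DMEM with 1% FBS were dosed with 8 concentrations (5 nM–87.5 uM final, 0.5% DMSO) for 24 hr at 37C; ATP content was read by CellTiter-Glo luminescence, loss-of-signal versus DMSO, three biological replicates.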
On the technique in general: Cellular ATP, detected with luciferase, serves as a proxy for viable cell number.

Experiment [3] in a line: Tanguay_ZF_120hpf_TR_legacy: (Legacy) Oregon State University Tanguay Lab 120 Hour Post-fertilization zebrafish Assay for Touch Response (AID 2283667). The essentials:
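5D WT embryos; static exposure to 120 hpf, 28C, sealed/dark; DMSO 0.64% v/v final. TR scored present/absent; dead embryos excluded. Pos ctrl 5uM trimethyltin chloride.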

Experiment [4] is described as follows: CLD_ACTIN_24hr: CellzDirect (CLD) Gene Expression Assay for Baseline Control (Actin) at 24 hours (AID 2283670). The essentials: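 Primary human hepatocytes dosed over multiple concentrations with 0.2% DMSO vehicle; actin mRNA measured at 24 h by qNPA chemiluminescence. Background control endpoint, fitted as gain of signal versus DMSO.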
Read-out in experiment [5]: Cytochrome P450 (CYP24A1_1), CYP24A1 (gene 1591)
As to the kind of experiment: LTEA_HepaRG_CYP24A1_1: Life Technologies and Expression Analysis (LTEA) Assay for Cytochrome P450 (CYP24A1_1) using HepaRG (AID 2283671; active = hit-call score of the fitted dose curve at least 0.9, where 1 is the maximum; inactive = score below 0.9). As to conditions: mRNA level, 48 h; actives raise or lower the signal. In outline: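 In this test, gene induction or suppression of CYP24A1 in human HepaRG liver cells is measured by qRT-PCR after 48 h chemical treatment (eight concentrations, maximum 100 uM). Values are fitted bidirectionally relative to DMSO.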

Read-out in experiment [6]: ABC Transporter (ABCB11), ABCB11 (gene 8647)
As to the kind of experiment: CLD_ABCB11_6hr: CellzDirect (CLD) Gene Expression Assay for ABC Transporter (ABCB11) at 6 hours (AID 2283675).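 Note: hits raise ABCB11 mRNA level so AC50 marks induction.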 In outline:
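Human primary hepatocytes (two donor preparations) given fresh chemical daily at multiple concentrations, vehicle 0.2% DMSO. ABCB11 mRNA induction measured 6 h after dosing by qNPA chemiluminescence versus DMSO; cytotoxicity annotated from morphology.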

Read-out in experiment [7]: Cytochrome P450 3A4 (Homo sapiens) (UniProt P08684)
As to the kind of experiment: CLD_CYP3A4_24hr: CellzDirect (CLD) Gene Expression Assay for xenobiotic metabolism (CYP3A4) at 24 hours (AID 2283689). In outline: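 Primary human hepatocytes from two donors dosed daily with fresh compound for two days, 0.2% DMSO vehicle. CYP3A4 mRNA at 24 hr by qNPA chemiluminescence; gain-of-signal fit versus DMSO, cytotoxicity flagged by morphology.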

Read-out in experiment [8]: ABC Transporter (ABCB1), ABCB1 (gene 5243)
As to the kind of experiment: CLD_ABCB1_48hr: CellzDirect (CLD) Gene Expression Assay for ABC Transporter (ABCB1) at 48 hours (AID 2283695).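 For AC50: potency for induction meaning increase of mRNA over DMSO vehicle.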 The essentials:
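Primary human hepatocytes from two donor preparations dosed daily on two consecutive days with 0.2% DMSO vehicle. Harvest at 48 h. ABCB1 mRNA quantified by qNPA with chemiluminescence and fitted for gain of signal versus DMSO.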

Read-out in experiment [9]: alkyl and aryl transferase (GSTA2), GSTA2 (gene 2939)
Briefly: CLD_GSTA2_6hr: CellzDirect (CLD) Gene Expression Assay for alkyl and aryl transferase (GSTA2) at 6 hours (AID 2283666). In outline:
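Primary human hepatocytes from two donor preparations were dosed daily with fresh compound at multiple concentrations, 0.2% DMSO vehicle. GSTA2 mRNA was measured at 6 hours by qNPA chemiluminescence; induction fitted relative to DMSO, with cytotoxicity flagged morphologically.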

Read-out in experiment [10]: ABC Transporter (ABCB11), ABCB11 (gene 8647)
As to the kind of experiment: CLD_ABCB11_24hr: CellzDirect (CLD) Gene Expression Assay for ABC Transporter (ABCB11) at 24 hours (AID 2283674; active = hit-call score of the fitted dose curve at least 0.9, where 1 is the maximum; inactive = score below 0.9). The essentials:
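Primary human hepatocytes were dosed daily for two days, with 0.2% DMSO vehicle. ABCB11 mRNA induction was measured at 24 hours by quantitative nuclease protection assay with chemiluminescence. Gain of signal was fitted relative to DMSO.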

A short description of experiment [11]: CLD_ACTIN_6hr: CellzDirect (CLD) Gene Expression Assay for Baseline Control (Actin) at 6 hours (AID 2283676).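 Note: active means increased actin mRNA relative to DMSO vehicle.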 In outline:
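Primary human hepatocytes dosed with fresh chemical solutions (vehicle 0.2% DMSO), harvested at 6 h. Actin mRNA quantified by quantitative nuclease protection assay with chemiluminescent read-out, as background control relative to DMSO.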

Experiment [12] is described as follows: CCTE_Padilla_ZF_144hpf_TERATOSCORE: (Legacy) CCTE's 144 Hour Post-fertilization zebrafish Assay Teratoscore, Padilla Lab (AID 2283679; active = hit-call score of the fitted dose curve at least 0.9, where 1 is the maximum; inactive = score below 0.9;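 for AC50: zebrafish embryos with chorions exposed by immersion from 6-8 hpf to 5 dpf with daily renewal; teratogenicity score from eye scoring of death hatching and malformations at 144 hpf; higher score means more developmental defects relative to DMSO baseline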). The essentials: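 Larvae scored by eye at 144 hpf for death, hatching and malformations after a day in clean Hanks'. Before that, daily-renewed exposure at 80 uM (0.4% DMSO, 26C) from roughly 6-8 hpf through 5 dpf, 4 embryos per chemical.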

Read-out in experiment [13]: glucuronosyltransferase (UGT1A1), UGT1A1 (gene 54658)
Briefly: CLD_UGT1A1_24hr: CellzDirect (CLD) Gene Expression Assay for glucuronosyltransferase (UGT1A1) at 24 hours (AID 2283696). In outline:
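Primary human hepatocytes from two donor preparations were dosed (0.2% DMSO vehicle) and harvested at 24 h; UGT1A1 mRNA induction was quantified by chemiluminescent qNPA, fitted as gain relative to DMSO.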

Read-out in experiment [14]: Cytochrome P450 2C19 (Homo sapiens) (UniProt P33261)
As to the kind of experiment: CLD_CYP2C19_48hr: CellzDirect (CLD) Gene Expression Assay for xenobiotic metabolism (CYP2C19) at 48 hours (AID 2283700).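 Note: fitted upward so actives raise CYP2C19 mRNA above the 0.2% DMSO vehicle.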 In outline: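 Primary human hepatocytes (two donor preparations) dosed daily for two days, harvested at 48 h; CYP2C19 mRNA induction measured by qNPA chemiluminescence. Gain-of-signal fitted relative to 0.2% DMSO vehicle as baseline.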

Read-out in experiment [15]: Cytochrome P450 2C19 (Homo sapiens) (UniProt P33261)
Briefly: CLD_CYP2C19_6hr: CellzDirect (CLD) Gene Expression Assay for xenobiotic metabolism (CYP2C19) at 6 hours (AID 2283678). In outline:
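Primary human hepatocytes from two donor preparations were dosed daily, with 0.2% DMSO as vehicle, and harvested 6 h after dosing. CYP2C19 mRNA induction was measured by qNPA chemiluminescence and fitted as gain of signal against DMSO.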

Read-out in experiment [16]: Cytochrome P450 2C9 (Homo sapiens) (UniProt P11712)
As to the kind of experiment: CLD_CYP2C9_24hr: CellzDirect (CLD) Gene Expression Assay for xenobiotic metabolism (CYP2C9) at 24 hours (AID 2283688). The essentials: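 Primary human hepatocytes from two donor preparations, dosed daily for two days at multiple concentrations; vehicle 0.2% DMSO. CYP2C9 mRNA induction at 24 h measured by qNPA chemiluminescence relative to DMSO; cytotoxicity annotated from morphology.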

Read-out in experiment [17]: organic anion transporter (SLCO1B1), SLCO1B1 (gene 10599)
Briefly: CLD_SLCO1B1_24hr: CellzDirect (CLD) Gene Expression Assay for organic anion transporter (SLCO1B1) at 24 hours (AID 2283690). The essentials: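 Primary human hepatocytes (two donor preparations) dosed daily for two days with chemicals at multiple concentrations, 0.2% DMSO vehicle. SLCO1B1 mRNA at 24 h measured by qNPA chemiluminescence; induction fitted relative to DMSO.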

Read-out in experiment [18]: xenobiotic metabolism (CYP2C9), CYP2C9 (gene 1559)
Briefly: CLD_CYP2C9_48hr: CellzDirect (CLD) Gene Expression Assay for xenobiotic metabolism (CYP1A2) at 48 hours (AID 2283701; active = hit-call score of the fitted dose curve at least 0.9, where 1 is the maximum; inactive = score below 0.9). In outline: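 Primary human hepatocytes (two donor preparations) dosed daily for two days with test chemicals, 0.2% DMSO vehicle; harvested at 48 h. mRNA induction quantified by qNPA chemiluminescence, fitted for gain of signal against DMSO baseline; cytotoxicity annotated from phase-contrast morphology.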

Records with an inconclusive call do not appear. A structure can be active in one record and inactive in another. Calls of active or inactive are those of the source. Rule for the calls, unless noted: active = hit-call score of the fitted dose curve at least 0.9, where 1 is the maximum; inconclusive = response in the unintended direction; inactive = score below 0.9.

Chain of Cytochrome P450 3A4 (Homo sapiens) (P08684 whole entry, looked up): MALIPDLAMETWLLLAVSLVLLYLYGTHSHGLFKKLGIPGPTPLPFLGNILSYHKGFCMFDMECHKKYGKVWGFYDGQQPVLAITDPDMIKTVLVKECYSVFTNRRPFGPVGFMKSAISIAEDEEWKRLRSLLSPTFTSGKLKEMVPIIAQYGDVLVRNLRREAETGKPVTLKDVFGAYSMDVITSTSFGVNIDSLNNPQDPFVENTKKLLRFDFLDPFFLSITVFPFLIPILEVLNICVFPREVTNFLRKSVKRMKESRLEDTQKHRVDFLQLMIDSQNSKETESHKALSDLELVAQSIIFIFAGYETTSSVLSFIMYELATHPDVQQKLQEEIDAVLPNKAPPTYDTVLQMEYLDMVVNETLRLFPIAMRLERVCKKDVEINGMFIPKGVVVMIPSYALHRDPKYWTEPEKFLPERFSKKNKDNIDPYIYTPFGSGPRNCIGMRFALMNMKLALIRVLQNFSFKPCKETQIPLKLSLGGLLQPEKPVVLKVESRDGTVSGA
Chain of Cytochrome P450 2C19 (Homo sapiens) (P33261 whole entry, looked up): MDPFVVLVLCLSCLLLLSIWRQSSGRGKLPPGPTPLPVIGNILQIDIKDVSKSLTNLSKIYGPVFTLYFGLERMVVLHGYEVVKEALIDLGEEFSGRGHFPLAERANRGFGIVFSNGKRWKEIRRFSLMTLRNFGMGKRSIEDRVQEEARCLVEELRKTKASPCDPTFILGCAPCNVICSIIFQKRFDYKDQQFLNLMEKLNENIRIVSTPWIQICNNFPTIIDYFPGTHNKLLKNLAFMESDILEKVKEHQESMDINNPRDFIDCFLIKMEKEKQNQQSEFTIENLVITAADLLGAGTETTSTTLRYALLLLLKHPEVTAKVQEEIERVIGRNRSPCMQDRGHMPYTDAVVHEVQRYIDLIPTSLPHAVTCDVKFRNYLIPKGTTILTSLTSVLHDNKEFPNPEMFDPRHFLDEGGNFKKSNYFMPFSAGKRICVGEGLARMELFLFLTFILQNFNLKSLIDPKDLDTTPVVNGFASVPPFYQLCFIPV

In the case of `S=C(S)NCCNC(=S)S.[Mn+2].[S-]C([S-])=NCCN=C([S-])[S-].[Zn+2]`, the AC50 in [1] was 2.75 µM (active); in experiment [8] it was 1.06 µM (active). Moreover, the outcome in experiment [2], in [3], in [4], in experiment [5], in [6] and in experiment [7] was inactive.
Regarding `N#CSCSc1nc2ccccc2s1`, the result in experiment [1], in [9], in experiment [3], in experiment [4], in experiment [5] and in experiment [10] was inactive. For the same molecule, the molecule was classed as inactive in experiment [6], in [11], in [7], in experiment [8] and in [13]. Besides, the concentration at half-maximal activity (AC50) in [2] was 9.18 µM (active); in experiment [12], 0.651 µM (active).
Turning to `CSC(=O)c1cccc2nnsc12`, the AC50 in experiment [1] was 33.3 µM (active). Also, the outcome in experiment [2], in experiment [9], in experiment [3], in experiment [4], in experiment [6] and in experiment [11] was inactive. The call in experiment [7] and in experiment [13] was inactive.
Take `CCN(CC)C(=O)c1cccc(C)c1`: the molecule was called inactive in experiment [1], in experiment [9], in [3], in experiment [11], in experiment [12] and in experiment [8]. For the same molecule, the result in experiment [13] and in [14] was inactive.
Consider `CCCN(CCC)C(=O)SCC`, for which the outcome in experiment [1], in experiment [9], in experiment [3], in experiment [4], in [10] and in [11] was inactive. Besides, the result in experiment [15], in [16], in experiment [7], in experiment [17], in experiment [8] and in experiment [13] was inactive. Also, the molecule was classed as inactive in experiment [14].
In the case of `CCOC(=O)C(C)Oc1ccc(Oc2nc3ccc(Cl)cc3o2)cc1` (stereo not given), the molecule was called inactive in [1], in [2], in experiment [9], in experiment [3], in experiment [4] and in [6]. The result in [11], in experiment [7], in experiment [17], in experiment [8], in experiment [13] and in experiment [14] was inactive.
Regarding `CCCCOCCOCCOCc1cc2c(cc1CCC)OCO2`, the figures for the AC50 in experiment [1] and in experiment [12] were 5.75 µM (active) and 15.3 µM (active), respectively. The outcome in experiment [2], in experiment [3], in experiment [5], in experiment [16] and in experiment [13] was inactive.
Regarding `COc1c(Cl)ccc(Cl)c1C(=O)O`, the molecule was called inactive in [1], in experiment [9], in experiment [3], in experiment [4], in experiment [6] and in experiment [11]. For the same molecule, the outcome in experiment [15], in experiment [12], in experiment [16], in experiment [7], in experiment [8] and in experiment [13] was inactive. The call in [14] was inactive. The half-maximal activity concentration (AC50) in [18] was 0.0267 µM (active).
In the case of `COc1nc(C)nc(NC(=O)NS(=O)(=O)c2ccccc2OCCCl)n1`, the molecule was classed as inactive in experiment [1], in experiment [9], in experiment [4], in [6], in experiment [11] and in experiment [15]. Also, the molecule was called inactive in experiment [13] and in experiment [14]. In [7], the AC50 was 6.77 µM (active).
Consider `O=C(c1ccc(O)cc1O)c1ccc(O)cc1O`, for which the result in experiment [2] was inactive. Further, the concentration at half-maximal activity (AC50) in experiment [12] is 95.2 µM (active).
